Assay results taken from PubChem BioAssay.
“And” between values parts separate entries of the source, which are not always exact repeats. Identical values can stand only once. The source made the active and inactive calls.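 Rule for the calls, unless noted: active = normalized viability below 100% at a tested concentration; inactive = the rest.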

Legend:
[1] = tested on: Aerobactin synthetase IucA (Klebsiella pneumoniae); experiment: inhibition of K. pneumoniae IucA enzyme – biochemical, Tocris library, absorbance (AID 1345561; call rule not given here;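 note: 100% = enzyme without compound and 0% = no enzyme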); details: purified IucA enzyme assay, absorbance (OD) read-out; stronger effect = lower value;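 tested at 8 µM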
[2] = viability loss with induced miR-34 in A549 – imaging, A549 dox-inducible miR-34, nuclei and caspase counts, primary screen (AID 1347080;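 active = compounds whose cell count with miR-34 switched on is under 0.7 times the count with it off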); details: A549 miR-34 inducible, Hoechst nuclei count, 48 h
[3] = target: Mitogen-activated protein kinase 7 (Homo sapiens) (UniProt Q13164); experiment: Gal4-ERK5 driven luciferase induction – cell-based, HTS, primary screen (AID 1508626;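 active = luciferase signal above three times the same-plate solvent-only control wells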;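 note: luciferase driven by Gal4-ERK5 fusion binding five Gal4 sites before minimal TATA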); details: HeLa Gal4-ERK5 transactivation, 18 h, at 5 µM, stronger effect = higher value
[4] = galactose survival enhancers in mitochondrial complex I cybrids – cell-based, galactose medium, ATP luminescence, primary screen (AID 1645843;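 active = z-score of at least 1.8 in each of two replicates, scored against plate mean and spread of sample wells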;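 note: positive z means more ATP and so rescue of galactose-driven cybrid death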); details: complex I mutant cybrid cells, 72 h, stronger effect = higher value
[5] = MELAS cybrid and Rieske KO viability enhancers – cell-based, MELAS cybrids, Rieske KO mouse fibroblasts, CellTiter-Glo, primary screen (AID 1508586;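 active = mean z-score across replicates of 1.96 or higher in either the MELAS or the Rieske mutant cell line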;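 note: z relative to plate mean and SD of compound and empty wells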); details: low glucose
[6] = drug combination growth inhibition, ovarian cancer – cell-based, oncology-focused library, rucaparib conditional, profiling panel (AID 1508598); details: patient-derived ovarian cancer cells, CellTiter-Glo viability, 144 h, stronger effect = lower value
[7] = compounds altering viability of human ES cells (AID 493140; call rule not given here;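 note: cells exposed to compounds for four days before counting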); details: human embryonic stem cell survival screen; stronger effect = higher value
[8] = P. berghei load reduction in hepatocytes – cell-based, HepG2, luciferase luminescence, HepG2 viability, primary screen (AID 624349; in the data active = parasite load remaining mostly below about 12%, no sharp cut-off; inactive = mostly above about 10%;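 note: 100% = mean of DMSO negative control wells on the same plate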); details: P. berghei liver stage in HepG2, luciferase luminescence, concentration not given here; parasite load remaining: stronger effect = lower value; viability: measured here: HepG2 viability without parasites
[9] = chitosan synthesis blockers in C. neoformans – flow cytometry, Cibacron Brilliant Red staining (AID 1347148; call rule not given here;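 note: compound exposure lasted three days at 37 degrees C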); details: Cryptococcus neoformans chitosan, stronger effect = lower value; at 10 µM unless noted
[10] = compounds altering HSF1 focus formation in cells – imaging, Selleck Cancer Library (AID 1347162; in the data active = plate-normalised HSF1 focus index below about 0.46); details: human cells, HSF1 nuclear foci imaging, at 10 µM; SSMD: measured here: HSF1 foci SSMD mean; cell count: measured here: cell number; plate-normalised HSF1 focus index: stronger effect = lower value
[11] = stronger effect = lower value, cell number ratio, induced over uninduced
[12] = measured here: relative caspase fold change +Dox/-Dox
[13] = measured here: total cells with miR-34 induction, stronger effect = lower value
[14] = measured here: total cells without miR-34 induction
[15] = MELAS cybrid survival, CellTiter-Glo 48 h, stronger effect = higher value
[16] = Rieske KO mouse fibroblast survival, CellTiter-Glo 72 h

Chain of Mitogen-activated protein kinase 7 (Homo sapiens) (Q13164 whole entry, looked up, the tested form may be a part): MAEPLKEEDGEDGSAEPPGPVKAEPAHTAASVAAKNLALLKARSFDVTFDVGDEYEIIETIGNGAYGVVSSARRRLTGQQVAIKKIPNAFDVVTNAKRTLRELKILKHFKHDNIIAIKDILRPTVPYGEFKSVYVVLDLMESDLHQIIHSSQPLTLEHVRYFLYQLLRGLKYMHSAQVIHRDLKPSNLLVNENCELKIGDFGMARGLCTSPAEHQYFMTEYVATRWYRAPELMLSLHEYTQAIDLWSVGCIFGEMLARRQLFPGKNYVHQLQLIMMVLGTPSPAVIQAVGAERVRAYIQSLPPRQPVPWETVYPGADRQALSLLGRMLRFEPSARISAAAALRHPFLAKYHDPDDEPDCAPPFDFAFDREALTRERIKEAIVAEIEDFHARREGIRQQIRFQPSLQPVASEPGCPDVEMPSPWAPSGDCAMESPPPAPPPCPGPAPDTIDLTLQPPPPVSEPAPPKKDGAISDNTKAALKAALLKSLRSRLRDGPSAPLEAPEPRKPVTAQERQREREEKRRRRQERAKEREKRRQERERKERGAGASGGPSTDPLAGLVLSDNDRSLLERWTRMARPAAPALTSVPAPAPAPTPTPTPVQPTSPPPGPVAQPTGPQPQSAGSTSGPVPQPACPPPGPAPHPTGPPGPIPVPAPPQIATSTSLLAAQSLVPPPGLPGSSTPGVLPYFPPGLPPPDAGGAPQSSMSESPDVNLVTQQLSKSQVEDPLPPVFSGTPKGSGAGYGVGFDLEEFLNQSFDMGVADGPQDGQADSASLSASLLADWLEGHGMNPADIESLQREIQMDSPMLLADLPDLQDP

For `CC(=O)O[C@@H]1C[C@H]2C(C)(C)C(=O)C=C[C@]2(C)[C@H]2CC[C@@]3(C)[C@H](c4ccoc4)OC(=O)[C@H]4O[C@]43[C@@]21C`, the remaining activity [1] was 103% (inactive), the fold change [2, 11] was 0.935 (inactive) and the fold change [2, 12] was 1.22. For the same compound, the cell count [2, 13] was 4410, the cell count [2, 14] was 4720 and the luciferase signal [3] was 96 AU (inactive). The z-score [4] was -0.435 (inactive).

In the case of `Cc1ccc(-c2csc(NC(=O)c3ccccc3)n2)c(C)c1`, the remaining activity [1] is reported as 101% (inactive), the fold change [2, 11] is reported as 0.855 (inactive) and 0.98 (inactive) and the fold change [2, 12] is reported as 0.603 and 0.953. For the same compound, the cell count [2, 13] was 6970 and 3650, the cell count [2, 14] was 8160 and 3730 and the z-score [5, 15] was -0.247 (inactive). The z-score [5, 16] was 0.265, the viability ([6]; at 0.000305 µM, OCI-C5x cells, with rucaparib 10 µM, 100% = cells with rucaparib alone) was 125% (inactive) and the viability ([6]; at 0.000305 µM, OCI-C5x cells, without rucaparib) was 121% (inactive). The viability ([6]; at 0.000305 µM, OCI-P5x cells, with rucaparib 20 µM, 100% = cells with rucaparib alone) was 102% (inactive), the viability ([6]; at 0.000305 µM, OCI-P5x cells, without rucaparib) was 106% (inactive) and the viability ([6]; at 0.00122 µM, OCI-C5x cells, with rucaparib 10 µM, 100% = cells with rucaparib alone) was 119% (inactive). For the same compound, the viability ([6]; at 0.00122 µM, OCI-C5x cells, without rucaparib) was 117% (inactive), the viability ([6]; at 0.00122 µM, OCI-P5x cells, with rucaparib 20 µM, 100% = cells with rucaparib alone) was 99.9% (active) and the viability ([6]; at 0.00122 µM, OCI-P5x cells, without rucaparib) was 101% (inactive). The viability ([6]; at 0.00488 µM, OCI-C5x cells, with rucaparib 10 µM, 100% = cells with rucaparib alone) was 132% (inactive), the viability ([6]; at 0.00488 µM, OCI-C5x cells, without rucaparib) was 125% (inactive) and the viability ([6]; at 0.00488 µM, OCI-P5x cells, with rucaparib 20 µM, 100% = cells with rucaparib alone) was 98.6% (active). For the same compound, the viability ([6]; at 0.00488 µM, OCI-P5x cells, without rucaparib) was 105% (inactive), the viability ([6]; at 0.0195 µM, OCI-C5x cells, with rucaparib 10 µM, 100% = cells with rucaparib alone) was 115% (inactive) and the viability ([6]; at 0.0195 µM, OCI-C5x cells, without rucaparib) was 113% (inactive). For the same compound, the viability ([6]; at 0.0195 µM, OCI-P5x cells, with rucaparib 20 µM, 100% = cells with rucaparib alone) was 102% (inactive), the viability ([6]; at 0.0195 µM, OCI-P5x cells, without rucaparib) was 98.4% (active) and the viability ([6]; at 0.0781 µM, OCI-C5x cells, with rucaparib 10 µM, 100% = cells with rucaparib alone) was 125% (inactive). The viability ([6]; at 0.0781 µM, OCI-C5x cells, without rucaparib) was 117% (inactive), the viability ([6]; at 0.0781 µM, OCI-P5x cells, with rucaparib 20 µM, 100% = cells with rucaparib alone) was 103% (inactive) and the viability ([6]; at 0.0781 µM, OCI-P5x cells, without rucaparib) was 103% (inactive). For the same compound, the viability ([6]; at 0.313 µM, OCI-C5x cells, with rucaparib 10 µM, 100% = cells with rucaparib alone) was 123% (inactive), the viability ([6]; at 0.313 µM, OCI-C5x cells, without rucaparib) was 116% (inactive) and the viability ([6]; at 0.313 µM, OCI-P5x cells, with rucaparib 20 µM, 100% = cells with rucaparib alone) was 100% (inactive). The viability ([6]; at 0.313 µM, OCI-P5x cells, without rucaparib) was 99.4% (active), the viability ([6]; at 1.25 µM, OCI-C5x cells, with rucaparib 10 µM, 100% = cells with rucaparib alone) was 131% (inactive) and the viability ([6]; at 1.25 µM, OCI-C5x cells, without rucaparib) was 112% (inactive). The viability ([6]; at 1.25 µM, OCI-P5x cells, with rucaparib 20 µM, 100% = cells with rucaparib alone) was 98.2% (active), the viability ([6]; at 1.25 µM, OCI-P5x cells, without rucaparib) was 103% (inactive) and the viability ([6]; at 5 µM, OCI-C5x cells, with rucaparib 10 µM, 100% = cells with rucaparib alone) was 155% (inactive). For the same compound, the viability ([6]; at 5 µM, OCI-C5x cells, without rucaparib) was 115% (inactive), the viability ([6]; at 5 µM, OCI-P5x cells, with rucaparib 20 µM, 100% = cells with rucaparib alone) was 91.8% (active) and the viability ([6]; at 5 µM, OCI-P5x cells, without rucaparib) was 100% (inactive). The z-score [4] was -0.675 (inactive).

For `COc1ccc(S(=O)(=O)N2c3ccc(Cl)cc3[C@](O)(c3ccccc3Cl)[C@@H]2C(=O)N2CCC[C@H]2C(N)=O)cc1OC`, the remaining activity [1] was 97.7% (inactive), the fold change [2, 11] was 0.908 (inactive) and the fold change [2, 12] was 1.22. The cell count [2, 13] was 8610, the cell count [2, 14] was 9480 and the z-score [4] was 0.855 (inactive).

For `Cc1nc2ccc(NC(=O)Nc3ccnc4cccnc34)cc2o1`, the remaining activity [1] was 111% (inactive), the fold change [2, 11] was 0.867 (inactive) and the fold change [2, 12] was 0.84. For the same compound, the cell count [2, 13] was 7250, the cell count [2, 14] was 8360 and the z-score [4] was 1.19 (inactive).

For `CC1(C)CC(=O)C(C2C3=C(CC(C)(C)CC3=O)Oc3ccccc32)C(=O)C1` (stereo not given), the remaining activity [1] was 120% (inactive), the fold change [2, 11] was 0.884 (inactive) and the fold change [2, 12] was 0.511. For the same compound, the cell count [2, 13] was 9160, the cell count [2, 14] was 10400 and the z-score [4] was -0.35 (inactive).

For `CCN(CC)CCOC(=O)C1(c2ccc([N+](=O)[O-])cc2)CCCC1`, the survival [7] was 10.9 (inactive), the parasite load remaining [8] was 105% (inactive) and the viability [8] was 84.2%. For the same compound, the remaining activity [1] was 78.5% (inactive), the fold change [2, 11] was 0.929 (inactive) and 1.02 (inactive) and the fold change [2, 12] was 1.89 and 0.688. For the same compound, the cell count [2, 13] was 8310 and 8650, the cell count [2, 14] was 8940 and 8460 and the z-score [5, 15] was 0.368 (inactive). For the same compound, the z-score [5, 16] was -0.484 and the z-score [4] was -1.09 (inactive).

With `C/C(=N\NC(=O)[C@@H]1C(=O)NC[C@H]1c1ccccc1)c1cccc(Br)c1` the remaining activity [1] was 103% (inactive), the fold change [2, 11] was 0.887 (inactive) and the fold change [2, 12] was 1.69. For the same compound, the cell count [2, 13] was 8430, the cell count [2, 14] was 9510 and the z-score [4] was 0.375 (inactive).

In the case of `COc1ccc(C(=O)Nc2sc3c(c2C(N)=O)CCCC3)cc1OC`, the parasite load remaining [8] is reported as 36.2% (inactive), the viability [8] is reported as 126% and the remaining activity [1] is reported as 100% (inactive). The fold change [2, 11] was 0.968 (inactive) and 0.928 (inactive), the fold change [2, 12] was 0.55 and 1.37 and the cell count [2, 13] was 7430 and 8340. For the same compound, the cell count [2, 14] was 7670 and 8990, the z-score [5, 15] was -0.293 (inactive) and the z-score [5, 16] was 0.823. For the same compound, the z-score [4] was 1.42 (inactive).

In the case of `COC(=O)C1=C(C)NC(C)=C([N+](=O)[O-])[C@H]1c1ccccc1C(F)(F)F`, the remaining activity [1] is reported as 113% (inactive), the fold change [2, 11] is reported as 0.834 (inactive) and the fold change [2, 12] is reported as 1.13. For the same compound, the cell count [2, 13] was 7130, the cell count [2, 14] was 8550 and the fold fluorescence [9] was 5.36 [at 140.3 µM] (inactive). The z-score [4] was -0.645 (inactive).

With `Cc1nn(-c2ccccc2)c(C)c1/C=N/N1CCN(Cc2ccccc2)CC1` the remaining activity [1] was 122% (inactive), the fold change [2, 11] was 1.03 (inactive) and the fold change [2, 12] was 0.466. It also gave a cell count [2, 13] of 8730, a cell count [2, 14] of 8510 and an SSMD [10] of 3.26. For the same compound, the cell count [10] was 6930, the plate-normalised HSF1 focus index [10] was 1.18 (inactive) and the z-score [4] was -0.095 (inactive).

For `Cc1ccc(Sc2cncc3sc(C(N)=O)cc23)cc1`, the remaining activity [1] was 99.8% (inactive), the fold change [2, 11] was 0.867 (inactive) and 0.873 (inactive) and the fold change [2, 12] was 2.32 and 1.58. For the same compound, the cell count [2, 13] was 7640 and 7700, the cell count [2, 14] was 8800 and 8820 and the z-score [5, 15] was -0.504 (inactive). For the same compound, the z-score [5, 16] was -0.347 and the z-score [4] was -0.625 (inactive).

With `Cc1ccc(/C=C2\CNC/C(=C\c3ccc(C)cc3)C2=O)cc1` the remaining activity [1] was 95.5% (inactive), the fold change [2, 11] was 0.9 (inactive) and the fold change [2, 12] was 0.964. The cell count [2, 13] was 500, the cell count [2, 14] was 556 and the z-score [4] was -0.645 (inactive).

In the case of `COC(=O)[C@@H]1C2C[C@H]3c4[nH]c5ccccc5c4CCN3C[C@@H]2CC[C@@H]1O` (stereo not given in full), the remaining activity [1] is reported as 95.9% (inactive), the fold change [2, 11] is reported as 0.91 (inactive) and the fold change [2, 12] is reported as 2.92. For the same compound, the cell count [2, 13] was 8430, the cell count [2, 14] was 9270 and the z-score [4] was 0.315 (inactive).

In the case of `CN=C1C=C2C(=NC=NC2=Nc2cccc(Br)c2)C=N1`, the remaining activity [1] is reported as 82.7% (inactive), the fold change [2, 11] is reported as 0.699 (active) and the fold change [2, 12] is reported as 1.7. For the same compound, the cell count [2, 13] was 942, the cell count [2, 14] was 1350 and the z-score [4] was -0.675 (inactive).

In the case of `O=[N+]([O-])c1cccc2c[nH]nc12`, the remaining activity [1] is reported as 110% (inactive), the fold change [2, 11] is reported as 0.915 (inactive) and the fold change [2, 12] is reported as 0.873. For the same compound, the cell count [2, 13] was 7800, the cell count [2, 14] was 8520 and the z-score [4] was -0.1 (inactive).
